Here are results for 31 compounds from PubChem BioAssay AID488911 (Broad Institute, 2010).

Measured potencies and affinities stand elsewhere. Calls of active or inactive are those of the source.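 The calls were made as follows: active = falling signal whose fitted half-effect dose is at or below ten times the top valid dose; inconclusive = flat fit showing a moderate drop, or a poor fit; inactive = the rest.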

The nature of this experiment: NIH-3T3 viability with fluconazole co-treatment – cell-based, Alamar Blue, dry powder, set 2, cytotoxicity control for antifungal resistance reversal project, dose response (AID 488911). The following applies: 48 h; series mostly up to 26 µM.
As to `CCCC(=O)N1CCN(c2ccnc3cc(Cl)ccc23)CC1`, the result was inactive.
For the compound `N#Cc1ccc(N2CCN(C(=O)c3ccc(Cl)cc3)CC2)nc1`, the outcome was inactive.
For `O=C(c1ccc(Cl)cc1)N1CCN(c2ccnc3ccc(Cl)cc23)CC1`, the outcome was inactive.
Take `O=C(c1ccc(Cl)cc1)C1CCN(c2ccnc3cc(Cl)ccc23)CC1`: the outcome was inactive.
Turning to `Cc1cc(N2CCN(C(=O)c3ccc(Cl)cc3)CC2)c2ccccc2n1`, the outcome was inactive.
As to `O=C(c1ccc(Cl)cn1)N1CCN(c2ccnc3cc(Cl)ccc23)CC1`, the result was inactive.
Turning to `COc1ccc(C(=O)N2CCN(c3ccnc4cc(Cl)ccc34)CC2)cc1`, the result was inactive.
Take `O=C(c1cccc(Cl)c1)N1CCN(c2ccnc3cc(Cl)ccc23)CC1`: the result was inactive.
`O=C(c1ccc(Cl)cc1)N1CCN(c2ncnc3nc[nH]c23)CC1`: the result was inactive.
In the case of `CC(C)C(=O)N1CCN(c2ccnc3cc(Cl)ccc23)CC1`, the result was inactive.
Consider `CC(C)CC(=O)N1CCN(c2ccnc3cc(Cl)ccc23)CC1`, for which the outcome was inactive.
`O=C(c1ccc(Cl)cc1)N1CCN(c2ncnc3ccccc23)CC1`: the outcome was inactive.
Turning to `COCCC(=O)N1CCN(c2ccnc3cc(Cl)ccc23)CC1`, the result was inactive.
In the case of `O=C(C1CCC1)N1CCN(c2ccnc3cc(Cl)ccc23)CC1`, the result was inactive.
On to `Cc1cc(N2CCN(C(=O)c3ccc(Cl)cc3)CC2)c2ccc(F)cc2n1`, for which the outcome was inactive.
With `O=C(c1ccc(Cl)nc1)N1CCN(c2ccnc3cc(Cl)ccc23)CC1`, the result was inactive.
Regarding `O=C(c1ccc(Cl)cc1)N1CCN(c2ccncc2)CC1`, the result was inactive.
As for `O=C(c1ccc(Cl)cc1)N1CCN(c2ccnc3cc(Cl)ccc23)CC1`, the outcome was inactive.
With `O=C(c1ccc(Cl)cc1)N1CCNCC1`, the result was inactive.
Regarding `CC1CN(c2ccnc3cc(Cl)ccc23)CCN1C(=O)c1ccc(Cl)cc1` (stereo unspecified), the outcome was inactive.
For `COc1cccc2c(N3CCN(C(=O)c4ccc(Cl)cc4)CC3)cc(C)nc12`, the outcome was inactive.
Regarding `Clc1ccc2c(N3CCNCC3)ccnc2c1`, the result was inactive.
Take `COc1ccc2c(N3CCN(C(=O)c4ccc(Cl)cc4)CC3)ccnc2c1`: the outcome was inactive.
As for `O=C(C1CCCC1)N1CCN(c2ccnc3cc(Cl)ccc23)CC1`, the outcome was inactive.
Consider `O=C(c1ccc(Cl)cc1)N1CCN(c2ccnc3ccccc23)CC1`, for which the outcome was inactive.
For the compound `O=C(C1CCCCC1)N1CCN(c2ccnc3cc(Cl)ccc23)CC1`, the result was inactive.
Regarding `O=C(c1ccc(Cl)cc1)N1CCN(c2ccccn2)CC1`, the result was inactive.
As to `O=C(c1ccc(Cl)cc1)N1CCCN(c2ccnc3cc(Cl)ccc23)CC1`, the result was inactive.
Then `O=C(c1ccc(F)cc1)N1CCN(c2ccnc3cc(Cl)ccc23)CC1`, with “inactive”; and `O=C(Nc1ccc(Cl)cc1)N1CCN(c2ccnc3cc(Cl)ccc23)CC1`, with “inactive”.
The value for `O=C(c1ccccc1Cl)N1CCN(c2ccnc3cc(Cl)ccc23)CC1` was “inactive”.
